# From the supplement of paper PMC12636033
# ± gives the standard deviation of the averaged measurements. In all, about 33,000 sequences were measured (“E-score (rank enrichment, -0.5 to 0.5)”: median about -0.0075, highest 2% from about 0.23 on). The full list was thinned out, with the highest values kept by preference.
# Tested on: WT Max(13-93) synthetic (M65Nle)
# Assay: PBM 8-mer E-score (E-score (rank enrichment, -0.5 to 0.5)); higher = stronger preferential binding
# Description: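 Protein binding microarray (universal PBM chip covering all 10-mers in fixed probe flanks) with chemically synthesized human Max(13-93) bHLH-LZ analogs (not full-length Max) bearing noncanonical residues (hArg, Tha, Aib, Nle at 65) and aromatic Cys staples. Read-out per 8-mer (and its reverse complement): E-score (rank-based enrichment, -0.5 to 0.5) and Z-score of median probe intensity.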
row,Sequence,PBM 8-mer E-score
1,GCCATACA,0.0396 ± 0.039
2,ATCAACAA,0.15 ± 0.12
3,ATGTATGC,0.166 ± 0.0091
4,ATACTATA,0.22 ± 0.019
5,CCGTTATA,0.132 ± 0.018
6,GCTGGCCA,-0.0533 ± 0.076
7,CACGGTCG,-0.27 ± 0.0093
8,CCGTGGTC,-0.211 ± 0.023
9,TTACTAAA,0.109 ± 0.064
10,AATGCTTA,0.194 ± 0.036
11,GATGAATA,0.272 ± 0.022
12,AAATCACA,0.163 ± 0.043
13,CCTTCGAA,0.0583 ± 0.015
14,ATAATCAT,0.285 ± 0.0003
15,ATGGTAAG,0.12 ± 0.15
16,CTCAAAGC,-0.0195 ± 0.016
17,CGCATGCG,0.277 ± 0.018
18,AGGTGGAT,0.0366 ± 0.1
19,ACATATAT,0.244 ± 0.04
20,GTCCTTAA,0.063 ± 0.0053
21,ACCCACGA,-0.0551 ± 0.047
22,TAAGCTTA,0.152 ± 0.0028

row,Sequence,PBM 8-mer E-score
1,CCAGGAGC,-0.312 ± 0.0027
2,ATGCGCAA,0.1417 ± 0.00042
3,CGAGATGA,-0.159 ± 0.091
4,GATGTCAA,0.0342 ± 0.06
5,AAAAGGGG,0.0924 ± 0.053
6,GATTCATA,-0.0144 ± 0.0027
7,AAGACAAT,0.228 ± 0.075
8,GGACGCGA,-0.0617 ± 0.22
9,TACGATAA,0.194 ± 0.094
10,AGATAACC,0.0122 ± 0.027
11,CCCGCCCG,0.025 ± 0.078
12,ATAACACC,0.106 ± 0.076
13,GCCCCGAC,-0.0997 ± 0.092
14,GATAATAA,0.137 ± 0.092
15,ACGTGAGG,0.1604 ± 0.0013
16,GATAACTA,0.235 ± 0.061
17,CGCGGTTA,-0.0113 ± 0.021
18,ATTCAACC,-0.0085 ± 0.021
19,CAAACAAA,0.0821 ± 0.1
20,ACAGTGTG,0.116 ± 0.011
21,GATGACAA,0.147 ± 0.014
22,ACGCACAT,0.267 ± 0.02

row,Sequence,PBM 8-mer E-score
1,GAACCTAA,-0.143 ± 0.099
2,TCACGTCA,-0.00158 ± 0.0094
3,AGTGTCAA,0.122 ± 0.14
4,AGGACGAT,0.0538 ± 0.14
5,ACGTCCCC,0.0319 ± 0.084
6,AAATAACA,0.198 ± 0.039
7,AATGCACT,0.143 ± 0.027
8,ACCACATG,0.404 ± 0.012
9,AAAGGTGT,0.103 ± 0.015
10,AAATGTGA,0.026 ± 0.14
11,ATTCGGGA,-0.128 ± 0.12
12,AATGATAG,0.166 ± 0.08
13,ATGCCACA,0.00378 ± 0.092
14,CCACTTAG,0.00666 ± 0.08
15,CATGTATA,0.24379 ± 0.00015
16,TGTTATAA,0.255 ± 0.026
17,GTTTTAAA,0.0916 ± 0.047
18,CCCGGAAG,-0.252 ± 0.034
19,AATAAAAC,0.296 ± 0.056
20,ATGTAAAA,0.268 ± 0.011
21,CGTGCCCA,-0.00988 ± 0.079
22,CAAACGGC,-0.279 ± 0.026

row,Sequence,PBM 8-mer E-score
1,AGTAGAAA,0.184 ± 0.098
2,GCTACGTA,0.0754 ± 0.075
3,ACAACCCT,-0.0273 ± 0.068
4,AATATGTG,0.273 ± 0.036
5,AAATGTTA,0.127 ± 0.032
6,TGAGATCA,-0.0342 ± 0.1
7,AAGAGATC,-0.149 ± 0.086
8,ATTACCCA,0.146 ± 0.11
9,CCCCGCCC,0.369 ± 0.062
10,AATAATAC,0.211 ± 0.029
11,GACCCTGA,-0.121 ± 0.035
12,TATACACA,0.0996 ± 0.085
13,CACCTTTC,0.0495 ± 0.029
14,TGCGTTAA,-0.0126 ± 0.025
15,AGATGTAT,0.158 ± 0.0099
16,GTCGAAAC,0.079 ± 0.031
17,ACGTGTGC,0.348 ± 0.0039
18,CAGGATTC,-0.0901 ± 0.04
19,ACAACGTA,0.024 ± 0.002
20,CCGTGTGC,-0.0611 ± 0.063
21,ACGCATCC,0.00574 ± 0.012
